# High-throughput results from PubChem BioAssay.
# CYP2C9 act: CYP2C9 (human) activation; P11712; recombinant CYP2C9, luciferin-H conversion, luminescence; hits give high values; factor 1 = untreated enzyme, 0 = blocked; activation factor at 5 µM; 1.4% of 96,000 active;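 active = activation factor of 2 or more for CYP2C9 at a 5 µM dose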;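 also: 0 = sulfaphenazole-blocked wells and 1 = vehicle-only wells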
# E-sel TNF inh: blocks E-selectin expression induced by TNF alpha; HUVEC TNFa-induced E-selectin immunofluorescence, high content; 0.71% of 120,000 active; inhibition, % at 2 µM; AID 1246;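 active = inhibition above the batch mean plus 3 SD, and confirmed as a hit on visual image review, cut at about 43% in these data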;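 also: 0% = TNF-stimulated DMSO wells and 100% = unstimulated control wells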
# CYP2C19 activ: cytochrome P450 2C19 (human) activation; recombinant CYP2C19, luciferin-H EGE luminescence; hits give high values; 0 = fully inhibited enzyme, 1 = untreated enzyme; 96,000 tested, under 10 active; P33261; activation factor at 5 µM;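 active = activation factor of at least 2 at 5 µM in the primary screen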;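 also: 0 = wells with 2.5 mM tranylcypromine and 1 = vehicle-only wells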
# Target sequence (P33261 whole entry, looked up): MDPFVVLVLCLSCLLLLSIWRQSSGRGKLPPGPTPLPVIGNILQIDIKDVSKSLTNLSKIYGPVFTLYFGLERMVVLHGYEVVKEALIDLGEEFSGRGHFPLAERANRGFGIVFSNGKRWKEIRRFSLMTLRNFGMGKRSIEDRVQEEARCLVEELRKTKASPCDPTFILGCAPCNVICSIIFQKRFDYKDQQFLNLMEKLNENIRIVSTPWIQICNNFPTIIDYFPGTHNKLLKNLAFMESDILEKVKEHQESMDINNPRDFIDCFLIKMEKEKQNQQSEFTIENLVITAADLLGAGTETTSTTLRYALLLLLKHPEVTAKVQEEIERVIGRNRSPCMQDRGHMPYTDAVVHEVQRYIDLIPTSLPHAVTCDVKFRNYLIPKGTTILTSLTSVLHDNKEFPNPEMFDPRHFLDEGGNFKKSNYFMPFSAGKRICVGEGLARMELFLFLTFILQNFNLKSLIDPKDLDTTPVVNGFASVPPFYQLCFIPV
# CYP2C19 inh: blocks human cytochrome P450 2C19 | inhibition, % at 5 µM | AID 778 | 21% of 96,000 active | P33261 | CYP2C19 Supersomes, luciferin-H EGE luminescence, 30 min;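 active = CYP2C19 inhibition above a set limit at 5 µM in the primary screen, cut at about 50% in these data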;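 also: plate controls were negative control wells for no effect and 2.5 mM tranylcypromine positive control for full effect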
# CYP2C9 inh: human CYP2C9 inhibition; CYP2C9 Supersomes, luciferin-H conversion, luminescence; 20% of 96,000 active; inhibition, % at 5 µM;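 active = blocking of liver enzyme CYP2C9 beyond about 50% at 5 µM, limit read from the data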
# F-actin modifier: modifiers of cytoskeleton assembly; HUVEC TNFa F-actin phalloidin imaging, high content; inhibition, % at 2 µM; 0.18% of 91,000 active;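 active = inhibition above the batch mean plus 3 SD and confirmed as a hit by visual image inspection, cut at about 30% in these data, passing the limit was not always enough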
# * hit, by the source's call; ? = inconclusive; · = no result given. In the library only some 22% were active in any assay of this set; here they are far more common.
SMILES,CYP2C9 act,E-sel TNF inh,CYP2C19 activ,CYP2C19 inh,CYP2C9 inh,F-actin modifier
O=C(c1ccccc1Br)N1CCN(c2ccccc2)CC1,0.7,6,0.4,60*,33,2
COc1ccc(-c2noc(CN(C(=O)c3ccc(OC(C)=O)cc3)C(C)C)n2)cc1OC,0.5,-10,0.7,32,47,18
O=C1OC(Nc2ccc3c(c2)OCO3)c2ccccc21 (stereo not drawn),0.7,·,0.4,64*,26,4
O=C(O)CC(c1ccc(Cl)cc1)n1cccc1 (stereo not drawn),0.9,-38,1.1,-10,9,-24
Cc1ccc(-c2nc3ccccn3c2Nc2ccccc2)o1,·,0,·,·,·,·
Cc1c(NC(=O)COC(=O)c2cc3c4ccccc4n(C)c3s2)c(=O)n(-c2ccccc2)n1C,1,0,0.6,42,-4,-10
CC(C)Cn1cnc2c(c1=O)c1nc3ccccc3nc1n2Cc1ccc2c(c1)OCO2,0.5,·,1,-2,50*,·
CC(=O)N1CCc2cc(S(=O)(=O)CCC(=O)N3CCN(c4ccccn4)CC3)ccc21,·,-16,·,·,·,13
CCOc1ccc(NC(=O)CN(C)c2nnnn2-c2ccccc2)cc1OCC,0.7,·,0.3,72*,27,-17
Cc1nn(S(=O)(=O)c2ccccc2)c(C)c1Sc1ccc([N+](=O)[O-])cc1,0.6,·,0.4,62*,36,46*
CC(C)CCNC(=O)C1CCN(S(=O)(=O)c2ccc3c(c2)CCC(=O)N3)CC1,0.4,5,0.8,16,59*,8
CC(C)CC(OC(=O)c1cccs1)C(=O)NCc1cccs1 (stereo not drawn),0.1,-11,0,95*,92*,11
Cc1cccc(N2CCN(c3ccc(N4C(=O)CCCC4=O)cc3[N+](=O)[O-])CC2C)c1 (stereo not drawn),·,19,·,·,·,·
O=C(NCC1CCCC(CNC(=O)N2CCc3ccccc32)C1)N1CCc2ccccc21 (stereo not drawn),0,10,0.1,86*,99*,18
CCC(CC)C(=O)Nc1cccc(/C(C)=N/NC(=O)c2ccccc2Cl)c1,0.6,-6,0.5,51*,42,15
O=c1oc2cc(Cl)ccc2n1CSc1nc2ccccc2s1,0.3,11,0.3,74*,67*,11
Cc1cc(C)c(OCCCCCNCCO)c(C)c1,0.1,16,0.8,24,87*,·
CC(C(=O)Nc1ccc2c(c1)OCCO2)N1CCN(C(=O)c2ccco2)CC1 (stereo not drawn),0.9,5,1.1,-8,10,10
Cc1cc(C)cc(-n2nnnc2SCC(=O)Nc2nc(-c3ccc(F)cc3)cs2)c1,2.2*,23,0.8,23,-124,-7
O=C(NCCCn1ccnc1)c1cn(-c2ccccc2)nc1-c1ccccc1,0.1,4,0.4,64*,94*,1
CCc1ccc(-c2nc(CN3CCC(C(=O)NCCN(CC)c4ccccc4)CC3)c(C)o2)cc1,0.8,-23,0.9,7,18,59
Cn1c(N)c(C(=O)COC(=O)CCc2c[nH]c3ccccc23)c(=O)n(C)c1=O,1.7,2,0.4,60*,-70,0
Cc1cc(C)nc(NC(=O)CSc2nc3ccccc3s2)n1,1,2,0.7,28,3,·
Cc1ccc(Nc2ncccc2C(=O)NCc2cccs2)c(C)c1,0.7,17,0.8,23,29,7
COc1cc2cc(C(c3nnnn3C(C)(C)C)N3CCc4ccccc43)c(=O)[nH]c2cc1OC (stereo not drawn),0.8,·,1.1,-5,17,16
SMILES,CYP2C9 act,E-sel TNF inh,CYP2C19 activ,CYP2C19 inh,CYP2C9 inh,F-actin modifier
COc1ccc2[nH]c(=O)c(C(c3nnnn3CC3CCCO3)N3CCCCC3)cc2c1 (stereo not drawn),·,25,·,·,·,·
CCOc1ccc(S(=O)(=O)N2CCc3ccccc3C2)cc1,1.2,·,0.7,34,-20,11
O=C(Nc1nc(-c2ccc(S(=O)(=O)N3CCCCCC3)cc2)cs1)c1cccs1,0.5,-5,0.9,10,53*,-14
Cc1ccc(-c2noc(CCC(=O)NCc3ccco3)n2)cc1,0.5,4,0.9,13,47,-12
Oc1ccc(-c2nc3ncccn3c2Nc2ccc3c(c2)OCCO3)cc1,0.3,8,0.5,48,70*,-12
CCOc1ccc(Nc2nc3cc(S(=O)(=O)N(CC)CC)ccc3o2)cc1,0.8,-12,0.9,15,23,-5
C#CCOc1ccc(/C=N/O)cc1Cl,·,5,·,·,·,·
CN(C)/C=N/c1ncc(C(=O)OC(C)(C)C)s1,·,7,·,·,·,·
Cn1c(C(=O)NCCN2CCCCCC2)cc2c(=O)n(C)c3ccccc3c21,1.1,·,0.9,7,-6,-1
COc1ccccc1NC(=O)CS(=O)(=O)c1cn(CC(=O)N2CCOCC2)c2ccccc12,·,4,·,·,·,·
CC1(C)Cc2cccc(OCC(=O)Nc3cccnc3)c2O1,0.8,-46,0.7,28,19,-11
Cc1cc(-c2csc(N)n2)c(C)n1CCc1ccccc1,0.3,·,0.2,84*,66*,-10
COC(=O)c1cn(C(C)C(=O)NCc2ccco2)c2ccccc12 (stereo not drawn),0.7,16,0.4,59*,31,·
Cc1ccc(Cl)cc1N1CCN(C(c2cccnc2)c2nnnn2C2CCCCC2)CC1 (stereo not drawn),0.1,·,0,98*,93*,?
CN(C)CCNC(=O)c1ccc(-c2nn(C)c(=O)c3ccccc23)cc1,0.9,8,1.1,-5,5,7
CSc1ccccc1NC(=O)CN(C1CCCCC1)S(C)(=O)=O,0.1,8,0.1,93*,90*,8
CC(C)(C)Sc1nc(O)cc(=O)[nH]1,1,-5,1,-3,5,·
O=C(CCCc1c[nH]c2ccccc12)N1CCOCC1,1.3,-4,0.3,67*,-28,-32
C[C@H](N)c1nnc(SCC(=O)N(C)C)o1,0.9,-59,1,4,12,6
C=CCn1c(-c2c[nH]c3ccccc23)n[nH]c1=S,0.8,32,0.8,20,22,12
Cc1ccc(Cn2ncc3c(N4CCN(C5CCCC5)CC4)ncnc32)cc1,·,100*,·,·,·,·
CCN(CC)S(=O)(=O)c1ccc(Cc2ncc(C(F)(F)F)cc2Cl)s1,0.4,4,0.2,83*,59*,·
O=C(CNS(=O)(=O)c1cccc2nsnc12)NCc1ccc(Cl)cc1,0.5,10,0.5,50*,52*,·
CC(=O)c1c(C)[nH]c(C(=O)OCC(=O)Nc2cc(C(F)(F)F)ccc2N2CCOCC2)c1C,0.4,·,0.7,35,58*,4
COC(=O)C1(C(=O)OC)NOC2C(=O)N(c3ccccc3)C(=O)C21 (stereo not drawn),1,-8,1,1,0,12
CCOc1ccc(-c2nc(C#N)c(N3CCOCC3)o2)cc1,0.7,·,0.7,30,34,-6
Cc1ccc2cc(C)c3nnc(SCC(=O)Nc4nc5c(s4)CCCC5)n3c2c1,0.4,·,0.4,57*,61*,10
O=C(NCCc1cn2ccccc2n1)c1cc(COc2c(F)cccc2F)on1,·,9,·,·,·,·
CCOC(=O)Nc1cccc(Cl)c1C,1,4,0.9,9,-3,-18
